# Results: PubChem BioAssay AID743395 (Broad Institute, 2014)
# Hit rate of the full screen: of about 1,200 compounds, about 480 (40%) were called active. The set was probably picked from earlier hits. Not all results are given here. Results with a measured potency or affinity are listed apart. Unmarked numbers belong to inactive results. No rule for the calls is given here.
# Assay: HepG2 cell cytotoxicity, dose response, cytotoxicity control, CellTiter-Glo luminescence, cherry-pick, set 2 (AID 743395);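 also: 0% = neutral control wells and -100% = positive control wells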
# Conditions: HepG2 viability, CellTiter-Glo ATP luminescence, 72 h; series mostly up to 26 µM; activity change, negative = cytotoxicity: at the top concentration
row,SMILES,"activity change, negative = cytotoxicity"
1,Cc1cccc2c(N=Nc3ccc(S(=O)(=O)Nc4ccc(Cl)cc4)cc3[N+](=O)[O-])c(O)[nH]c12,1.24%
2,Cc1ccc(-c2nc(CSCC(=O)Nc3cc(C)on3)c(C)o2)cc1,-3.4%
3,COc1ccc(C#Cc2ccc3c(c2)O[C@@H](CN(C)C(=O)Nc2cccc(OC)c2)[C@H](C)CN([C@H](C)CO)S3(=O)=O)cc1,-6.6%
4,CO[C@@H]1CN(C)C(=O)c2cc(NC(=O)Nc3c(C)noc3C)ccc2OC[C@@H](C)N(C)C[C@@H]1C,4.2%
5,Cc1ccc(S(=O)(=O)NCc2ccccc2)cc1C(=O)N1CC(C)CC(C)C1 (stereo unspecified),-7.82%
6,Cc1cccc(OCCNC(=O)c2ccc(Cl)c(S(=O)(=O)NCc3cccnc3)c2)c1,-31.4%
7,N=c1sccn1CC(=O)Nc1ccc(S(N)(=O)=O)cc1,-16.8%
8,COC(=O)C[C@@H]1CC[C@@H]2[C@H](COc3ccc(NC(=O)c4ccc(C(F)(F)F)cc4)cc3C(=O)N2C)O1,-19.6%
9,NS(=O)(=O)c1ccc(CNc2ccc3ccccc3n2)cc1,1.62%
10,O=C(CN(Cc1ccccc1)S(=O)(=O)c1ccc(F)cc1)NCc1cccnc1,-16.4%
11,COC(=O)c1ccsc1NC(=O)c1ccccc1,-17.6%
12,CCN(C(=O)COC(=O)c1cc(-c2ccccc2)nc2c1c(C)nn2-c1ccc(C)cc1)C1CCS(=O)(=O)C1 (stereo unspecified),-8.63%
13,CC(C)c1ccc(CN2CCN(S(=O)(=O)c3ccc(Cl)s3)CC2)cc1,-4.24%
14,Cc1cc(C)cc(C(=O)NCC(=O)OCc2cc([N+](=O)[O-])cc3c2OCOC3)c1,17%
15,CCN(CC)C(=S)SSC(=S)N(CC)CC,-4.43%
16,Cc1cc2c(cc(C(=O)OC(C)C(=O)NCc3ccc(F)cc3)n2C)o1 (stereo unspecified),-0.125%
17,CCN(CC)CCn1c2c(c(SCC(=O)Nc3ccc(F)c(F)c3)nc1=O)CCC2,-13%
18,COc1cc(C(=O)OCCc2cc3ccccc3c(=O)o2)cc(OC)c1OC,-16.8%
19,O=C1c2ccccc2C(=O)N1Cc1cnc(N2CCN(c3ccccc3)CC2)s1,-32%
20,CCOC(=O)c1cnc(COc2ccc(OC)cc2)[nH]c1=O,-2%
21,S=C(NCCc1ccccc1)Nc1nccs1,-14.8%
22,COc1ccc(NS(=O)(=O)c2cc(NC(=O)Cc3c(F)cccc3Cl)ccc2OC)cc1,-10.6%
23,CC1CN(S(=O)(=O)c2ccc(C(=O)N3CCc4ccccc43)cc2)CC(C)O1 (stereo unspecified),5.35%

row,SMILES,"activity change, negative = cytotoxicity"
1,O=S(=O)(c1ccc(Br)cc1)N1CCCc2ccccc21,4.64%
2,C[C@H](CO)N1C[C@H](C)[C@H](CN(C)C(=O)c2ccc3c(c2)OCO3)Oc2cc(C#Cc3ccccc3F)ccc2S1(=O)=O,62.9%
3,COc1ccc(C)cc1NC(=O)C(OC(=O)c1ccc(Cl)c(S(=O)(=O)N(C)c2ccccc2)c1)c1ccccc1 (stereo unspecified),6.28%
4,O=c1c(O)c(-c2cccs2)oc2ccc(Cl)cc12,-32.4%
5,O=C(NCCCN1CCCC1=O)c1cc(S(=O)(=O)N2CCOCC2)c(Cl)cc1Cl,1.04%
6,CC(C)Oc1ccc(S(=O)(=O)N2CCOCC2)cc1NC(=O)CCCSc1ccccc1,7.1%
7,c1ccc2c(c1)N1CCCN=C1N2CCN1CCCCC1,-12.9%
8,COc1ccc(NC(=O)N(C)C[C@@H]2Oc3cc(C#CCC(C)C)ccc3S(=O)(=O)N([C@H](C)CO)C[C@@H]2C)cc1,7.43%
9,O=C(NCC(c1cccs1)N1CCOCC1)c1ccc(OCc2ccccc2)cc1 (stereo unspecified),12.2%
10,Cc1ccc(S(=O)(=O)N2CCOCC2)cc1NC(=O)CSc1nnc(COc2ccccc2F)n1N,-0.298%
11,CCOC(=O)[C@H](CCc1ccccc1)N[C@@H](C)C(=O)N1[C@H](C(=O)O)C[C@@H]2CCC[C@@H]21,-17.6%
12,CCOc1ccc(NS(=O)(=O)c2cc(NC(=O)CCNC(=O)c3ccco3)ccc2OC)cc1,-23.6%
13,CC(=O)OCC(=O)NCCCOc1cccc(CN2CCCCC2)c1,-9.23%
14,Cc1c(C)c2c(OCC(=O)N3CCC(O)CC3)cc3c(c2oc1=O)CCC(C)(C)O3,-0.002%
15,CN(Cc1cccs1)C(=O)c1cccc(S(=O)(=O)N2CCCCCC2)c1,-15.8%
16,CCOc1ccc(C(=O)N[C@H](C(=O)Nc2cccc(S(=O)(=O)N3CCCCC3)c2)C(C)C)cc1,34.1%
17,COC(CNC(=O)[C@H](Cc1ccccc1)N1Cc2ccccc2C1=O)OC,1.08%
18,CC(C(=O)O)N(C(=O)c1ccccc1)c1ccc(F)cc1 (stereo unspecified),-6.57%
19,O=C(NCCC1CCCCN1S(=O)(=O)c1cccs1)C(=O)Nc1ccc(F)cc1F (stereo unspecified),-11.5%
20,COc1ccc(NC(=O)C2CCCN2C(=O)Nc2cccc(F)c2)cc1 (stereo unspecified),-4.96%
21,Cc1ccc(OCC(=O)Nc2ccc(CN3CCCCC3)cc2)c(C)c1,-4.73%
22,N#CC(C#N)=C1C=C2C=C(N3CCOCC3)CCC2CC1 (stereo unspecified),-4.57%
23,CCN(CC)C1=CC2=CC(=C(C#N)C#N)CCC2CC1 (stereo unspecified),2.84%

row,SMILES,"activity change, negative = cytotoxicity"
1,CC12CCC3c4ccc(O)cc4CCC3C1CCC2=O (stereo unspecified),-5.95%
2,C#C[C@]1(O)CC[C@H]2[C@@H]3CCc4cc(OC)ccc4[C@H]3CC[C@@]21C,-1.22%
3,COc1cccc(C#Cc2ccc3c(c2)O[C@@H](CN(C)C(=O)c2ccccn2)[C@H](C)CN([C@@H](C)CO)S3(=O)=O)c1,11.2%
4,O=C(O)COC(=O)Cc1ccccc1Nc1c(Cl)cccc1Cl,-6.65%
5,Cc1ccc(C(=O)Nc2cccc(C(F)(F)F)c2)cc1Nc1cnccn1,2.75%
6,CC(=O)c1cc(NC(=O)c2cccc(C(F)(F)F)c2)c(=O)oc1C,1.46%
7,COCCNc1nc(Nc2ccc(C)cc2C)c2sccc2n1,-3.94%
8,Cn1cccc1C(=O)OCC(=O)NCc1ccc2c(c1)OCO2,-11.8%
9,CC(=O)NS(=O)(=O)c1ccc(NC(=O)CSc2ccc(Cl)cc2)cc1,-2%
10,CC(C)(C)C(=O)Nc1ccc(S(=O)(=O)NC2=NCCCCC2)cc1,-0.044%
11,Cc1ccc(S(=O)(=O)Nc2cc(C)cc(CCNC=O)c2C)cc1,4.38%
12,Cc1cc(O)cc2c1C1CCC3(C)C(=O)CCC3C1C=C2 (stereo unspecified),8.57%
13,COc1ccc(-c2oc3ccc(-c4cc(OC)c(OC)c(OC)c4)cc3c2C#Cc2ccccn2)cc1,-5.9%
14,COc1ccc(CCn2c(NN=C(C)C)nc3c2c(=O)[nH]c(=O)n3C)cc1,-1.37%
15,CCCCNC(=O)CSc1nc2ccc(C)cc2[nH]1,4.44%
16,COC(=O)c1ccc(C(=O)NC2CCCc3c2cnn3-c2cc(F)cc(F)c2)nc1 (stereo unspecified),-22.1%
17,COC(=O)C1=CN(c2ccc3c(c2)OCO3)C(N)=C(C#N)C1c1cccc(F)c1 (stereo unspecified),-9.02%
18,COc1cccc(NC(=O)c2cnc(SCC(=O)NCc3ccc4c(c3)OCO4)n(C)c2=O)c1,-13.8%
19,C/C=C/c1ccc([C@@H]2[C@H](CO)N3CCCCN(S(=O)(=O)c4ccccc4)C[C@@H]23)cc1,9.51%
20,O=C(Nc1ccc(F)cc1)N1CCCCN2[C@H](C1)[C@H](c1ccc(-c3cccc(F)c3)cc1)[C@@H]2CO,-14.1%
21,OC[C@@H]1[C@@H](c2ccc(C#CC3(O)CCCC3)cc2)[C@H]2CN(Cc3ccccc3F)CCCCN12,-24.4%
22,O=C(Nc1ccccc1)N1C[C@H]2[C@@H](c3ccccc31)[C@H](CO)N2C(=O)c1ccccn1,-1.86%
23,CCOc1ccc(NC(=O)CN(c2ccc([N+](=O)[O-])cc2)S(=O)(=O)c2ccccc2)cc1,-26%

row,SMILES,"activity change, negative = cytotoxicity"
1,Cc1ccc(NC(=O)Cc2nc(-c3c[nH]c(C(=O)N4CCCC4)c3)cs2)c(C)c1,-12.1%
2,OC[C@H]1[C@H](c2ccc(C#CC3(O)CCCC3)cc2)[C@H]2CN(Cc3ccccc3F)CCCCN21,-17.8%
3,COc1ccc(C#Cc2ccc([C@H]3[C@H]4CN(C(=O)c5ccncc5)CCCCN4[C@H]3CO)cc2)cc1,-22.7%
4,O=S(=O)(Cc1ccccc1)N1CCCCN2[C@H](C1)[C@@H](c1ccc(C#Cc3ccccc3)cc1)[C@@H]2CO,-21.4%
5,C[C@]12C=CC(=O)C=C1CC[C@@H]1C2[C@@H](O)C[C@@]2(C)C1CC[C@]2(O)C(=O)COC(=O)CCC(=O)O (stereo partly specified),-0.286%
6,Nc1nn(-c2ccccc2)c(N)c1N=Nc1cccc(F)c1,-13.9%
7,CCN(C(=O)COc1ccc2ccc(=O)oc2c1)C1CCCCC1,-7.77%
8,CC(C)Nc1nc(Nc2ccc(Cl)cc2F)c2sccc2n1,-18%
9,COc1cc(C(=O)N2CCC(C(N)=O)CC2)ccc1OCc1c(C)noc1C,-3.78%
10,Cc1noc(C)c1COc1ccc(C(=O)N2CCN(S(=O)(=O)c3ccc(F)cc3)CC2)cc1,-4.3%
11,CCOC(=O)c1c(NC(=O)CN2C(=O)NC3(CCC(C)CC3)C2=O)sc(C)c1CC (stereo unspecified),3.65%
12,CC(Oc1ccccc1Cl)C(=O)Nc1ccc(S(=O)(=O)Nc2nccs2)cc1 (stereo unspecified),-13.9%
13,CCCCCCCCCC(=O)OCC(O)CO (stereo unspecified),3.56%
14,O=C(CSc1nnc(Cn2c(=O)sc3ccccc32)n1-c1ccccc1)NCc1ccco1,-0.55%
15,Cc1cccc(COc2ccccc2C(=O)NC2CCC(O)CC2)c1 (stereo unspecified),-4.57%
16,Cc1csc2sc(-c3ccnc(SCC(=O)NCc4ccccc4)n3)c(C)c12,-12.3%
17,CCC(=O)N1[C@H](CN(CC)C(C)=O)[C@@H](c2ccc(-c3ccccc3)cc2)[C@@H]1CO,1.41% [at 23.5 µM]
18,CC(C)C#Cc1ccc([C@@H]2[C@@H](CO)N3C(=O)CN(S(=O)(=O)c4ccccc4)C[C@@H]23)cc1,-4.65%
19,CN(C[C@@H]1N[C@H](CO)[C@H]1c1ccccc1)C(=O)c1ccccn1,1.53%
20,CNC(=O)CC1C(=O)N(c2ccc(F)cc2)C(=S)N1NC(=O)c1ccc(Cl)cc1 (stereo unspecified),-23.1%
21,C[C@H]1CCCCO[C@H](CN(C)C(=O)Nc2ccc(C(F)(F)F)cc2)[C@@H](C)CN([C@@H](C)CO)C(=O)c2cc(NC(=O)Nc3ccc(F)cc3)ccc2O1,-0.6%
22,C[C@H](CO)N1C[C@H](C)[C@@H](CN(C)C(=O)Nc2ccc(C(F)(F)F)cc2)OCCCC[C@H](C)Oc2ccc(NC(=O)Nc3ccc(F)cc3)cc2C1=O,-21%
23,C[C@@H]1CN([C@@H](C)CO)C(=O)c2cccc(NC(=O)NC3CCCCC3)c2O[C@@H]1CN(C)Cc1ccc(Cl)c(Cl)c1,5.25%

row,SMILES,"activity change, negative = cytotoxicity"
1,C[C@H]1CCCCO[C@@H](CN(C)C(=O)Nc2ccc(C(F)(F)F)cc2)[C@@H](C)CN([C@@H](C)CO)C(=O)c2cc(NC(=O)Nc3ccc4c(c3)OCO4)ccc2O1,-1.27%
2,C[C@H]1CCCCO[C@@H](CN(C)C(=O)Nc2ccc(C(F)(F)F)cc2)[C@@H](C)CN([C@@H](C)CO)C(=O)c2cc(NC(=O)Nc3ccc(F)cc3)ccc2O1,14.7%
3,C[C@H]1CCCCO[C@@H](CN(C)C(=O)C2CCCCC2)[C@@H](C)CN([C@@H](C)CO)C(=O)c2cc(NC(=O)Nc3ccc(C(F)(F)F)cc3)ccc2O1,-1.26% [at 23.5 µM]
4,C[C@H]1CN([C@@H](C)CO)S(=O)(=O)c2ccc(/C=C/c3ccccc3)cc2O[C@@H]1CN(C)C(=O)Nc1ccc(F)cc1,-1.73%
5,Cn1cnc2nc[nH]c2c1=S,1.09%
6,Cc1ccc(NC(=O)COc2ccc(Br)cc2CO)cc1S(=O)(=O)N1CCOCC1,5.44%
7,CCc1nc(C)cn1S(=O)(=O)c1ccc2c(c1)OCCO2,23%
8,CCCCC(=NCCc1c(C)[nH]c2ccccc12)C1=C(O)CC(c2ccccc2)CC1=O (stereo unspecified),-16.5%
9,COC(=O)c1[nH]c2c(c1C)C(=O)CC(c1cccc(OC)c1)C2 (stereo unspecified),-9.76%
10,O=C(Cc1ccccn1)NCC[C@H]1CC[C@@H](NC(=O)Nc2ccc(C(F)(F)F)cc2)[C@@H](CO)O1,8.05%
11,Cc1ccc(S(=O)(=O)N(Cc2cc3ccccc3[nH]c2=O)c2cccc(C)c2)cc1,1.26%
12,C=CC(C)(C)c1[nH]cnc1/C=C1\NC(=O)C(C(C)C)NC1=O (stereo unspecified),-24.7%
13,O=C(Cc1ccc(Cl)cc1)OCC(=O)c1ccc[nH]1,-6.25%
14,Cc1ccc(CN(C)CC(=O)Nc2cccc([N+](=O)[O-])c2)o1,-15.2%
15,CCCCN(C(=O)c1cc(S(=O)(=O)N2CCCCC2)ccc1Cl)c1c(N)n(CC(C)C)c(=O)[nH]c1=O,-14.3%
16,O=C(C[C@H]1CC[C@@H]2[C@H](COC[C@@H](O)CN2S(=O)(=O)c2ccccc2)O1)Nc1ccc(-c2ccccc2)cc1,-22.6%
17,CN1C(=O)c2cc(NC(=O)Cc3ccccc3)ccc2OC[C@@H]2O[C@H](CC(=O)NCc3ccc(Cl)cc3)CC[C@H]21,-16%
18,COc1ccc(NC(=O)CSc2nnc(Cc3cccs3)n2C)cc1,-0.153%
19,CCCCn1cnc2c(c(CC#N)nn2-c2ccccc2)c1=N,0.565%
